Reference: paper PMC7862700, “An all-to-all approach to the identification of sequence-specific readers for epigenetic DNA modifications on cytosine”

What was measured:
Experiment in all cases: DAPPL (digital affinity profiling via proximity ligation, sequencing); 10 mM Tris-HCl pH 7.5, 50 mM NaCl, 1 mM DTT, 4% glycerol, room temperature, 30 min; GST-TFs on glutathione beads, 16-mer random dsDNA library, 0.1% formaldehyde crosslink after washing; high values mean tight binding
FLI1 = target: T1, FLI1 (Homo sapiens, UniProt Q01543 1-452); settings: protein: recombinant; tags: N-terminal GST; dsDNA, one strand shown
T1 sequence: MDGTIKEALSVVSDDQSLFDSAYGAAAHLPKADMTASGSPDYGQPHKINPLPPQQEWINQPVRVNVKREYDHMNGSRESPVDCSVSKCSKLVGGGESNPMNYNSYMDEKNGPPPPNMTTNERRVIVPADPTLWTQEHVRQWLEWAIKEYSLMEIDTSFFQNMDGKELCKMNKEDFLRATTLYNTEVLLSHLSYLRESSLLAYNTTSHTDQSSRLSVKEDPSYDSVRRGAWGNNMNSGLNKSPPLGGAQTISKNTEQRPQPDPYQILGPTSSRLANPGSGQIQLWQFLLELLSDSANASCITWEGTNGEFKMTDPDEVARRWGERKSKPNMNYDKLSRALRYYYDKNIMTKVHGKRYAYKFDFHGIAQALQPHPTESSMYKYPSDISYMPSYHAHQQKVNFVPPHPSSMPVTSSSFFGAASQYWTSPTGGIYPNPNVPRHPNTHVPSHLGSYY
Method in brief: (§1)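 Human transcription factors fused to GST were expressed in yeast, captured on glutathione beads, given DNA barcodes and pooled with a GST-only negative control. Pools were incubated with 200 nmole of a 16-mer random double-stranded DNA library in Tris/NaCl/DTT/glycerol buffer at room temperature for 30 min. They were then washed, crosslinked with 0.1% formaldehyde, proximity-ligated (BsaI/T4 ligase, 1 h, 37 °C), PCR-amplified and sequenced on an Illumina NextSeq500. Binding signal is each 6-mer's read frequency for a factor divided by its frequency for the GST control.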

ELK1 = target: T2, ELK1 (Homo sapiens, UniProt P19419 1-428); settings: protein: recombinant; tags: N-terminal GST; dsDNA, one strand shown
T2 sequence: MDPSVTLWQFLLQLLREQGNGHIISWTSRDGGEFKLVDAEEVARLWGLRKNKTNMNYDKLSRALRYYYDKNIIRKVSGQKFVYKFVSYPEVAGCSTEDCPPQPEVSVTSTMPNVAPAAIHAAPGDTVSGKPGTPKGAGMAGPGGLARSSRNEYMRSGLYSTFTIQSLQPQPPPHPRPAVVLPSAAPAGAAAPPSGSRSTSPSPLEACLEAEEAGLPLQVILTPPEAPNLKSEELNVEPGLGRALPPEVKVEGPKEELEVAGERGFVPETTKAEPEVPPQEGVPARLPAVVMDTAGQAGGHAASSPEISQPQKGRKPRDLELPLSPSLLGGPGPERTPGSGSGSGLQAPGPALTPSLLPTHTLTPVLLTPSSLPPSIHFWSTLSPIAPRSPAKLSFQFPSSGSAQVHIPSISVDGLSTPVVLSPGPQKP
Method in brief: as §1

GABPA = target: T3, GABPA (Homo sapiens, UniProt Q06546 1-454); settings: protein: recombinant; tags: N-terminal GST; dsDNA, one strand shown
T3 sequence: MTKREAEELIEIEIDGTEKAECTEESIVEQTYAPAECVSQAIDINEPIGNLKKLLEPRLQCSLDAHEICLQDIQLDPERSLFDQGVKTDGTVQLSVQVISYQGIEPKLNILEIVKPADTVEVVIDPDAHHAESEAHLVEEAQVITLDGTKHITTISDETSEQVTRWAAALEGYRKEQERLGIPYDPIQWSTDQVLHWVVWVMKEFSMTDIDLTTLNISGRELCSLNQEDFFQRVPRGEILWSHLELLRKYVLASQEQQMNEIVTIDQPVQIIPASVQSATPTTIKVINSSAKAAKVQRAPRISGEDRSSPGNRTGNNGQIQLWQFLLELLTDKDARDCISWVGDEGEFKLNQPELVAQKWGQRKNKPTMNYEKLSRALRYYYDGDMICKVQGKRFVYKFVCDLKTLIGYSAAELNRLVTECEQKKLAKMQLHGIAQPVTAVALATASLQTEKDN
Method in brief: as §1

ERG = target: T4, ERG (Homo sapiens, UniProt P11308 1-479); settings: protein: recombinant; tags: N-terminal GST; dsDNA, one strand shown
T4 sequence: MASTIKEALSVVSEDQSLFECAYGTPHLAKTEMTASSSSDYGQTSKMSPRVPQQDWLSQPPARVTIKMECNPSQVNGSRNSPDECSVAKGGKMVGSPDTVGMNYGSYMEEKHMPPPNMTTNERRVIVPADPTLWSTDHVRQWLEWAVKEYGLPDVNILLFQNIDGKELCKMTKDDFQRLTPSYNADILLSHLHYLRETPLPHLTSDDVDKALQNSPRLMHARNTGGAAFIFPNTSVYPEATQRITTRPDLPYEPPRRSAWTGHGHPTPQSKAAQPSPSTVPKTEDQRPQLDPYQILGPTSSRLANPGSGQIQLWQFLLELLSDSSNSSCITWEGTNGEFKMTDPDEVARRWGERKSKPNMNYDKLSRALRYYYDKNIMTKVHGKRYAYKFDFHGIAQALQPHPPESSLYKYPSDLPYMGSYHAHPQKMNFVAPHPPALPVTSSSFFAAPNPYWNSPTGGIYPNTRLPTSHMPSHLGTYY
Method in brief: as §1

ELF1 = ELF1 (Homo sapiens, UniProt P32519 1-619); settings: protein: recombinant; tags: N-terminal GST; dsDNA, one strand shown
Method in brief: as §1

EHF = target: T5, EHF (Homo sapiens, UniProt Q9NZC4 1-300); settings: protein: recombinant; tags: N-terminal GST; dsDNA, one strand shown
T5 sequence: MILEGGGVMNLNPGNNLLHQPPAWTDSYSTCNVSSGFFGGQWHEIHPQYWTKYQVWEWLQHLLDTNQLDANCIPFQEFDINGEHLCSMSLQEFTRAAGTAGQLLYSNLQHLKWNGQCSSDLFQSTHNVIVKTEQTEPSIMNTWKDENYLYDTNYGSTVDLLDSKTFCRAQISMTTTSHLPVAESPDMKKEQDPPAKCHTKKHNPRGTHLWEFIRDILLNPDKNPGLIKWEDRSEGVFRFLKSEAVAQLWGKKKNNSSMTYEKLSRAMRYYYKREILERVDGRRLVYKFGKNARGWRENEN
Method in brief: as §1

SPI1 = SPI1 (Homo sapiens, UniProt P17947 1-270); settings: protein: recombinant; tags: N-terminal GST; dsDNA, one strand shown
Method in brief: as §1

SPIB = SPIB (Homo sapiens, UniProt Q01892 1-262); settings: protein: recombinant; tags: N-terminal GST; dsDNA, one strand shown
Method in brief: as §1

ELK3 = target: T6, ELK3 (Homo sapiens, UniProt P41970 1-407); settings: protein: recombinant; tags: N-terminal GST; dsDNA, one strand shown
T6 sequence: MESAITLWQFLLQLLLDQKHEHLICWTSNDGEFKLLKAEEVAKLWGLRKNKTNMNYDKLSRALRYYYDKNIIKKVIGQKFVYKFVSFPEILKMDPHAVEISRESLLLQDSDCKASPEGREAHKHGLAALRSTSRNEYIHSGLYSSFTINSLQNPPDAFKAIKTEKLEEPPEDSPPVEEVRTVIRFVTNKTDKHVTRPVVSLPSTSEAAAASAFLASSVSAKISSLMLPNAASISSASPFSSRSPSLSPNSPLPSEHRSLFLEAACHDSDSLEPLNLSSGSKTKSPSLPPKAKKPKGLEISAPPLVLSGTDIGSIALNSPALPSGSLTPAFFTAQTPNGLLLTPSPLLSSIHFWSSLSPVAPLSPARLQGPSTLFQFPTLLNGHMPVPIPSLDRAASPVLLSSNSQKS
Method in brief: as §1

FEV = target: T7, FEV (Homo sapiens, UniProt Q99581 1-238); settings: protein: recombinant; tags: N-terminal GST; dsDNA, one strand shown
T7 sequence: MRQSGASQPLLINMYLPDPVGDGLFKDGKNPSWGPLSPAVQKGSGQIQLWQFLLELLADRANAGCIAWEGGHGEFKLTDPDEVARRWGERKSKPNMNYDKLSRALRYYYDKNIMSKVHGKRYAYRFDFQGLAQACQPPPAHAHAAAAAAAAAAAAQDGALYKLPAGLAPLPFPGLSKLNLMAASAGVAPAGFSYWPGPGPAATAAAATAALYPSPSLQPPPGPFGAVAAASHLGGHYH
Method in brief: as §1

ETV5 = ETV5 (Homo sapiens, UniProt P41161 1-510); settings: protein: recombinant; tags: N-terminal GST; dsDNA, one strand shown
Method in brief: as §1

HSF1 = HSF1 (Homo sapiens, UniProt Q00613 1-529); settings: protein: recombinant; tags: N-terminal GST; chain copies: 3; dsDNA, one strand shown
Method in brief: as §1

SPIC = target: T8, SPIC (Homo sapiens, UniProt Q8N5J4 1-248); settings: protein: recombinant; tags: N-terminal GST; dsDNA, one strand shown
T8 sequence: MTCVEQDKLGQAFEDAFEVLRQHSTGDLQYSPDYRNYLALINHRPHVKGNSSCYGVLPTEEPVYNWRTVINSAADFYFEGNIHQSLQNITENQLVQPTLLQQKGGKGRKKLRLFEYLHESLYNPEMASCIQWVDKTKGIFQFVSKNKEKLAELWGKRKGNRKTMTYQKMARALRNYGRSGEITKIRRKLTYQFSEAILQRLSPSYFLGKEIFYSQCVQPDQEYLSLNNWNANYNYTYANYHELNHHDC
Method in brief: as §1

ELF4 = ELF4 (Homo sapiens, UniProt Q99607 1-663); settings: protein: recombinant; tags: N-terminal GST; dsDNA, one strand shown
Method in brief: as §1

ELK4 = target: T9, ELK4 (Homo sapiens, UniProt P28324-2 1-405); settings: protein: recombinant; tags: N-terminal GST; dsDNA, one strand shown
T9 sequence: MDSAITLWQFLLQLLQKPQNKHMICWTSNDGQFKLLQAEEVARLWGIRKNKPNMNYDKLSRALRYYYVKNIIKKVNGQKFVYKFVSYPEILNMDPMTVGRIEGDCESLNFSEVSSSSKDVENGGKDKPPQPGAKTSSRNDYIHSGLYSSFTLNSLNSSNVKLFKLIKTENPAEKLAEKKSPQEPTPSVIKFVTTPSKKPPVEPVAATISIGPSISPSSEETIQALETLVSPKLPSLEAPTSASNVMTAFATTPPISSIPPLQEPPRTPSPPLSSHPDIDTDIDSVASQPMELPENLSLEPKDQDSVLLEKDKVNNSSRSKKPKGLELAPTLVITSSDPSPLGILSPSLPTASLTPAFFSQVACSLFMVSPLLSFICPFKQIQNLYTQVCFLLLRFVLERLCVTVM
Method in brief: as §1

ETV2 = target: T10, ETV2 (Homo sapiens, UniProt O00321 1-342); settings: protein: recombinant; tags: N-terminal GST; dsDNA, one strand shown
T10 sequence: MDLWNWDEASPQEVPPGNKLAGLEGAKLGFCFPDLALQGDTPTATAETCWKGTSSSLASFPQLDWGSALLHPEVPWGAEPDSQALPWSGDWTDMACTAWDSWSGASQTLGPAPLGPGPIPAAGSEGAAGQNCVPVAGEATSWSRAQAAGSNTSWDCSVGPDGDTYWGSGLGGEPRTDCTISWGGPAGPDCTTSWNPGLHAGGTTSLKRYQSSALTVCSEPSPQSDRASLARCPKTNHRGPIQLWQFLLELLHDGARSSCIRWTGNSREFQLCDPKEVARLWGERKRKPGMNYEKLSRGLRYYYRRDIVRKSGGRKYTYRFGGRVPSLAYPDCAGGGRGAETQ
Method in brief: as §1

ELF3 = target: T11, ELF3 (Homo sapiens, UniProt P78545 1-371); settings: protein: recombinant; tags: N-terminal GST; dsDNA, one strand shown
T11 sequence: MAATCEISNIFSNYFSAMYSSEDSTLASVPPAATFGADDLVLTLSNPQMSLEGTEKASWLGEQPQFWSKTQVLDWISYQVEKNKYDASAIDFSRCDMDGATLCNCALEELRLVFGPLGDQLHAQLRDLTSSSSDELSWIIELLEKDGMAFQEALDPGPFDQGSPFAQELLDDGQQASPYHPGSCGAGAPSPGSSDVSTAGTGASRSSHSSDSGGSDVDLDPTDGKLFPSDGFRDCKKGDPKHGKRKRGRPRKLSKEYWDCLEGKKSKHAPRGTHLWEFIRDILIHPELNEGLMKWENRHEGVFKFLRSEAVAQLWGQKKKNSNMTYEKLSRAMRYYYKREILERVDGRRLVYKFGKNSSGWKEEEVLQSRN
Method in brief: as §1

CRX = CRX (Homo sapiens, UniProt O43186 1-299); settings: protein: recombinant; tags: N-terminal GST; dsDNA, one strand shown
Method in brief: as §1

ETV1 = ETV1 (Homo sapiens, UniProt P50549 1-477); settings: protein: recombinant; tags: N-terminal GST; dsDNA, one strand shown
Method in brief: as §1

Chain of ETV1 (P50549 whole entry): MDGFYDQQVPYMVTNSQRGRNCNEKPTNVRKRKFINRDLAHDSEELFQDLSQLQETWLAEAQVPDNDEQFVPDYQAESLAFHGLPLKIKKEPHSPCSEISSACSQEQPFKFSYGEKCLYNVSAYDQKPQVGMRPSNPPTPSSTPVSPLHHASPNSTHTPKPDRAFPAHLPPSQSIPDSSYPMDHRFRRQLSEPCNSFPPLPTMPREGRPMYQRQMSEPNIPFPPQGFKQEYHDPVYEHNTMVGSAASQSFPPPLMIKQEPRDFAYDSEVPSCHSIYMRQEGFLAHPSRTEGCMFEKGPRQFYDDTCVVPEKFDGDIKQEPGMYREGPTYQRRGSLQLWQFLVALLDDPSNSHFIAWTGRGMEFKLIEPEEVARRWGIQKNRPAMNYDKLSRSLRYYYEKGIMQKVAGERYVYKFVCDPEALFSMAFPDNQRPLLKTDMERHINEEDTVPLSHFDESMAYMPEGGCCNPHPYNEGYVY
Chain of ELF4 (Q99607 whole entry): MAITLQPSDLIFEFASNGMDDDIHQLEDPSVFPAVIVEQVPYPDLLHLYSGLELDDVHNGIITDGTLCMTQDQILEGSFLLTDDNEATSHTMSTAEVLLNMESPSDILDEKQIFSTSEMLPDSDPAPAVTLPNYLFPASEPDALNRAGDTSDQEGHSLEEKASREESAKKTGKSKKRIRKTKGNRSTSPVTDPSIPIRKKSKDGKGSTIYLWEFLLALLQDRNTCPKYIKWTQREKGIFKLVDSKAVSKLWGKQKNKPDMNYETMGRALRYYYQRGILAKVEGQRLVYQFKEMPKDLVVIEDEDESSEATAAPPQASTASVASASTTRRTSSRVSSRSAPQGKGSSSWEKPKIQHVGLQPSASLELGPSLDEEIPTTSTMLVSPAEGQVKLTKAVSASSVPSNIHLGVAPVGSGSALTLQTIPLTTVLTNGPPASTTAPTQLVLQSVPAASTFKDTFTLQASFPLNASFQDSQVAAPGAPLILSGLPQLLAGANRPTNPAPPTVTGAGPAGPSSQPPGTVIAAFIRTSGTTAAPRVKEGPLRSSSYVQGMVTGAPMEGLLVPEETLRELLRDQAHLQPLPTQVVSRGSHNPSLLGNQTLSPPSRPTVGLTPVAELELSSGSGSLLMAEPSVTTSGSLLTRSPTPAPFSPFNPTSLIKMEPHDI
Chain of ETV5 (P41161 whole entry): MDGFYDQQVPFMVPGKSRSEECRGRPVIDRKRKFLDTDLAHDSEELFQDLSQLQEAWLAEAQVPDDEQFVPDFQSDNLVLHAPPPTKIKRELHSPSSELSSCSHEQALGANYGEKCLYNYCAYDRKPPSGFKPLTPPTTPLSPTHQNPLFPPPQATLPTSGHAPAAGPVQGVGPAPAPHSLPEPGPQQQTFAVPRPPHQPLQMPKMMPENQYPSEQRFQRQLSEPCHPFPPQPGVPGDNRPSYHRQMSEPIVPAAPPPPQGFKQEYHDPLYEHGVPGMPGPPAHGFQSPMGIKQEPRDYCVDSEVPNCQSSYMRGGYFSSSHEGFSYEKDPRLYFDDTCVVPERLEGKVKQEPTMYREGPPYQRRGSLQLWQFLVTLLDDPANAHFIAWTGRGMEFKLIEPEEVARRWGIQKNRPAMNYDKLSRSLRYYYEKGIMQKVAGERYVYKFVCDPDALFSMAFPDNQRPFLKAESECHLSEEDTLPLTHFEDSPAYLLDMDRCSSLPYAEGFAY
Chain of CRX (O43186 whole entry): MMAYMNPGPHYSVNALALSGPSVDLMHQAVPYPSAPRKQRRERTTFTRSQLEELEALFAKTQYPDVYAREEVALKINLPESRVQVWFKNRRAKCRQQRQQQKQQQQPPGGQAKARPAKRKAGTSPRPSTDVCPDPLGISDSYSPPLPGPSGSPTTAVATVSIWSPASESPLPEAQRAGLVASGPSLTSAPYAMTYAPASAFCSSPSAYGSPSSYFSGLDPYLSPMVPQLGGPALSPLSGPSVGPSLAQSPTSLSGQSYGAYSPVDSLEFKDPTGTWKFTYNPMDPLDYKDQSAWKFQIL
Chain of SPIB (Q01892 whole entry): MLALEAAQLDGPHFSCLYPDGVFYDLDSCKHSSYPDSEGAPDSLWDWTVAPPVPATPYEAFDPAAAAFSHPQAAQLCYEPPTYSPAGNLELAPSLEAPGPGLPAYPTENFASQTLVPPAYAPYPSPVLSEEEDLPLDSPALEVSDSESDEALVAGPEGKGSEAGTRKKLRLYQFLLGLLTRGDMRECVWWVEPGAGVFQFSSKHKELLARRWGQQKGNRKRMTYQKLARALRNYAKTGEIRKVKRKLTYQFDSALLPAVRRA
Chain of ELF1 (P32519 whole entry): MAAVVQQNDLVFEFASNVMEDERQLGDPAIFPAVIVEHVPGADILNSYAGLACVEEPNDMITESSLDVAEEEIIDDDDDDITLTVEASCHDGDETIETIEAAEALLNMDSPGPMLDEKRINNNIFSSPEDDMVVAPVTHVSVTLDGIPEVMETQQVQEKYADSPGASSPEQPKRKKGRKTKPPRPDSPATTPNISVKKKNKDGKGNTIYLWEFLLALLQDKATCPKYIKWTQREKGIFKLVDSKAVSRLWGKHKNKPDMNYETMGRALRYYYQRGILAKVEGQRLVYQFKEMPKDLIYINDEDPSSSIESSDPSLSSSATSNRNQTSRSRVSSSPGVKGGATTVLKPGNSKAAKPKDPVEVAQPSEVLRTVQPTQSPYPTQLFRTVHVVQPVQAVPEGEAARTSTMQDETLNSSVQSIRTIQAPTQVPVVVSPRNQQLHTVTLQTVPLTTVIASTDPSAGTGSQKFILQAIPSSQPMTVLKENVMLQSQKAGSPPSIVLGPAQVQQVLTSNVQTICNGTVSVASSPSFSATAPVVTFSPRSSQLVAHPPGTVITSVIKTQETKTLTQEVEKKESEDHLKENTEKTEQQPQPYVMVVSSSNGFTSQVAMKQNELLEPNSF
Chain of HSF1 (Q00613 whole entry): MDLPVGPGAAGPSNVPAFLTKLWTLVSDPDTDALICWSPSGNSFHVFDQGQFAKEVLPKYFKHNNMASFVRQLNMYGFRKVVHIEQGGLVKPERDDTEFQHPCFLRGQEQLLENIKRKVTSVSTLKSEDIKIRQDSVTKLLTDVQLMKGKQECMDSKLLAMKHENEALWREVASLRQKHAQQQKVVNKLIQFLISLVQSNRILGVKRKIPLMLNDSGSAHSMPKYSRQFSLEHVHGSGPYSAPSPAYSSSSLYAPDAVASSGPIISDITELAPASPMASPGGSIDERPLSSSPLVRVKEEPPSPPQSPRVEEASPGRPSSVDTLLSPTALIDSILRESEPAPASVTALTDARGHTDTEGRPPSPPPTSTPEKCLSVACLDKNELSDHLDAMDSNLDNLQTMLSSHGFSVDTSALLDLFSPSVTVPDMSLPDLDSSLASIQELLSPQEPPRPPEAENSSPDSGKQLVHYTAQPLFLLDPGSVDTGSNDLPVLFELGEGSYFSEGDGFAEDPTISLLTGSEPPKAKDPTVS

Sequence: GTTCTT
- binding signal (FLI1): 1.19 fold enrichment (6-mer frequency, TF over GST control)
- binding signal (ELK1): 1.22 fold enrichment (6-mer frequency, TF over GST control)
- binding signal (GABPA): 1.09 fold enrichment (6-mer frequency, TF over GST control)
- binding signal (ERG): 1.19 fold enrichment (6-mer frequency, TF over GST control)
- binding signal (ELF1): 1.18 fold enrichment (6-mer frequency, TF over GST control)
- binding signal (EHF): 1.08 fold enrichment (6-mer frequency, TF over GST control)
- binding signal (SPI1): 1.09 fold enrichment (6-mer frequency, TF over GST control)
- binding signal (SPIB): 1.17 fold enrichment (6-mer frequency, TF over GST control)
- binding signal (ELK3): 1.35 fold enrichment (6-mer frequency, TF over GST control)
- binding signal (FEV): 1.11 fold enrichment (6-mer frequency, TF over GST control)
- binding signal (ETV5): 1.23 fold enrichment (6-mer frequency, TF over GST control)
- binding signal (HSF1): 1.36 fold enrichment (6-mer frequency, TF over GST control)
- binding signal (SPIC): 1.12 fold enrichment (6-mer frequency, TF over GST control)
- binding signal (ELF4): 1.18 fold enrichment (6-mer frequency, TF over GST control)
- binding signal (ELK4): 1.23 fold enrichment (6-mer frequency, TF over GST control)
- binding signal (ETV2): 1.15 fold enrichment (6-mer frequency, TF over GST control)
- binding signal (ELF3): 1.31 fold enrichment (6-mer frequency, TF over GST control)
- binding signal (CRX): 1.12 fold enrichment (6-mer frequency, TF over GST control)
- binding signal (ETV1): 1.21 fold enrichment (6-mer frequency, TF over GST control)
